Assay outcomes (PubChem)
Shown are actives, neighbours in structure and some others; about 2.4% of the full set was active somewhere.
FEN1 inh – blocks human flap endonuclease 1; Recombinant FEN1 flap cleavage, fluorescence, 15 min; Potency, µM (doses to about 114 µM), inactives show at the highest dose activity change, negative = inhibition, actives largely listed as inhibitors; actives 0.35% (n = 390,000); further: on the % scale 0 is the no-effect control and ±100 the full control effect; nearly all actives have a fitted effect of over 65% in size
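Concentration–response screening of FEN1 (10 nM): 15 min compound preincubation at room temperature, reaction started with 50 nM substrate and read at 0 and 15 min. Corrected, normalized data were fitted by a four-parameter Hill equation.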
Pol iota inh – inhibitors of human DNA polymerase iota. Potency, µM (highest dose often 115 µM), without a hit: at the highest dose activity, negative = inhibition, hits mostly inhibitors. Pol iota fluorescent replication assay, 10 min. actives 1% (n = 390,000). AID 588590
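Pol iota at 10 nM preincubated 15 min with compounds at room temperature; reaction started with fluorescent substrate, 50 nM final. Fluorescence read kinetically at 0 and 10 min; buffer-only wells as negative control.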
Pol beta inh – blocks human DNA polymerase beta activity; P06746; Pol beta primer extension/strand displacement, fluorescence kinetic; Potency, µM (doses to about 114 µM), for the others: top-dose activity change, negative = inhibition, usual class: inhibitors; actives 1.3% (n = 340,000); further: on the % scale 0 is the no-effect control and ±100 the full control effect
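Curves were derived by four-parameter Hill fits of normalized qHTS data. The kinetic fluorescent primer-extension read was taken at 0 and 10 min after 50 nM substrate, following a 15 min room-temperature preincubation of 10 nM enzyme with compounds.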
POLK inh – blocks human DNA polymerase kappa activity | AID 588579 | actives 0.53% (n = 400,000) | purified Pol kappa, fluorescent DNA synthesis assay, 10 min | Q9UBT6 | Potency, µM (doses to about 107 µM), without a hit: at the highest dose activity, negative = inhibition, actives largely listed as inhibitors; further: on the % scale 0 is the no-effect control and ±100 the full control effect
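Kinetic fluorescence readout at 0 and 10 min followed reaction start with substrate at 50 nM final. Beforehand, enzyme (10 nM Pol kappa) stood 15 min with compound at room temperature; buffer-only wells were negative controls.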
Pol eta inh – DNA polymerase eta (human) inhibition | AID 588591 | Q9Y253 | recombinant Pol eta, fluorescent DNA replication assay | Potency, µM (doses to about 114 µM), without a hit: at the top dose activity change, negative = inhibition, actives largely listed as inhibitors | actives 1.2% (n = 390,000); further: on the % scale 0 is the no-effect control and ±100 the full control effect
Target sequence (Q9Y253 whole entry, looked up): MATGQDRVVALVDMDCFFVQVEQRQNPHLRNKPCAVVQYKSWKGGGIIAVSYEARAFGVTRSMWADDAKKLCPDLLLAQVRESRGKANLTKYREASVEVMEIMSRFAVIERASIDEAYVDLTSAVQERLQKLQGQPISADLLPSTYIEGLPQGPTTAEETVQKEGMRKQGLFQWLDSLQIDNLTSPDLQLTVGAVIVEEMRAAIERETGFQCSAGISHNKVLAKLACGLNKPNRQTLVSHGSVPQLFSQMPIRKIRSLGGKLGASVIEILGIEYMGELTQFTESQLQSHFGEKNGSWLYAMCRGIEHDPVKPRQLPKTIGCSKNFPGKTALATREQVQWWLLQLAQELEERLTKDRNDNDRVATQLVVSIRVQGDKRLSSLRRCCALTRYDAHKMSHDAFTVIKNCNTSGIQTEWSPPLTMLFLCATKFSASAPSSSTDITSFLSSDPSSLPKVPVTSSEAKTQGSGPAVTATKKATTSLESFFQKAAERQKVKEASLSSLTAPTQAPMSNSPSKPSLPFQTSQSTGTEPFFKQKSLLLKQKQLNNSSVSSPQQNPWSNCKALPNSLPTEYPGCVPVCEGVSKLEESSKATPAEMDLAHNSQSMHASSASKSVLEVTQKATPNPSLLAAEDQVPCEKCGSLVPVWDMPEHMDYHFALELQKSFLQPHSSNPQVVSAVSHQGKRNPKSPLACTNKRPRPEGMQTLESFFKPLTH
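Fluorescent replication assay: 50 nM final substrate added after a 15 min room-temperature compound preincubation with 10 nM enzyme. Signal taken at 0 min and again at 10 min.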
WRN helicase inh – WRN helicase (human) inhibition; Q14191; WRN helicase unwinding, fluorescent forked duplex, kinetic; Potency, µM (doses to about 114 µM), for inactives: at the highest dose activity change, negative = inhibition, actives largely listed as inhibitors; actives 0.46% (n = 360,000); further: on the % scale 0 is the no-effect control and ±100 the full control effect; nearly all actives have a fitted effect of over 55% in size
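Fluorescence dequenching readout, ex 525 nm/em 598 nm, kinetic mode: forked duplex DNA (100 nM final) with adjacent fluorophore and quencher unwound by WRN (20 nM final) with 2 mM ATP. Compound preincubation 15 min, room temperature.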
* marks the source's active call; other numbers are inactive results; u = inconclusive; x = no result shown; ! = not confirmed by another sample; [ ] = another dose, or the depositor's remark. The call rests on the fitted dose curve; in most records, active means well fitted curve in the direction sought with a large enough effect; inconclusive means small, poorly fitted or top-dose-only effect, or another doubt; inactive means no such curve, though single readings can be large; an effect the other way counts as inactive or inconclusive. Potency means the concentration at half of the fitted maximal effect.

SMILES | FEN1 inh | Pol iota inh | Pol beta inh | POLK inh | Pol eta inh | WRN helicase inh
COc1ccc(CCNC(=O)c2cnn(-c3ccc(F)cc3)c2C2CCN(C(=O)OC(C)(C)C)CC2)cc1OC | -11.6% | 18.2% | 1.5% | -14.8% | -20.1% | x
COc1ccccc1-c1nnc2sc(COc3ccccc3)nn12 | -7.2% | -3.4%[58.9 µM] | 7.7% | -5.4% | -13.6% | -5.7%
CCCn1c(CCC(=O)O)ccc1-c1ccc(OC)cc1 | -3.6% | 5.9% | 25.1µM* | -4.2%[60.1 µM] | u | -26.7%
CC1=C(C(=O)O)N2C(=O)[C@@H](NC(=O)[C@@H](N)c3ccc(O)cc3)[C@@H]2SC1 | x | x | x | -4.3%[12 µM] | x | x
NS(=O)(=O)c1ccc(NC(=O)COc2cccc3ccccc23)cc1 | -2.3% | 89.1µM* | -19.5% | -5.6% | 79.4µM* | u
O=C1CCC/C1=C/Nc1ccc2c(c1)OCO2 | -12.9% | 22.2% | 25.1µM* | -3.4% | 4.8% | -6.5%
CCn1c2ccccc2c2cc(NC(=O)c3coc(=O)c(Br)c3)ccc21 | x | x | 2.0% | x | x | x
CC(C)=NNc1cc([N+](=O)[O-])cc2c1C(=O)N(C)S2=O (configuration not stated) | -1.0% | -18.9% | -0.7% | -3.8% | -6.5% | 5.6%
CCOc1ccc2c(c1)C(NC(C)=O)C(=O)N2CCN1CCOCC1 (configuration not stated) | 39.8µM* | u | -0.4% | -9.7% | u | 9.6%
COc1cccc(CNC(=O)c2ccc3nc(-c4ccccc4)c(-c4ccccc4)nc3c2)c1OC | 10.1% | 36.3% | 1.5% | -9.5%[60.1 µM] | -11.1% | x
CO[C@@]1(NC(=O)CSCC#N)C(=O)N2C(C(=O)O)=C(CSc3nnnn3C)CS[C@@H]21 | -0.6% | u | -2.1% | -4.5%[60.1 µM] | 2.24µM*! | x
COc1ccccc1N1CCN(S(=O)(=O)CCNC(=O)C(c2ccccc2)c2ccccc2)CC1 | -10.4% | -2.8% | -11.6% | -7.1%[60.1 µM] | -16.2% | x
Cc1ccc(C)c(-n2c(CCC(=O)O)ccc2-c2ccc(Cl)cc2)c1 | 7.8% | -16.1% | 7.94µM* | 4.4% | 13.9% | x
O=C(Nc1ccc2c(c1)OCO2)C1COc2ccccc2O1 (configuration not stated) | -12.2% | 35.7% | 13.5% | -8.6% | -4.6% | 1.3%
O=C(Nc1ccc(-c2nc3ncccc3o2)cc1)c1ccco1 | 0.7% | u | 35.5µM* | u | u | -21.0%[57.1 µM]
COc1ccccc1NC(=O)CCn1cnc2ccccc2c1=O | 6.5% | 89.1µM* | u | -4.9%[60.1 µM] | x | x
O=C(N/N=C/c1ccc2c(c1)OCO2)c1ccc2c(c1)OCCO2 | -4.2% | -7.3% | -0.7% | 1.5% | -24.8% | -22.0%[57.1 µM]
COC(=O)c1cc(NC(=O)CN(c2ccccc2)S(=O)(=O)N(C)C)ccc1Cl | 4.3% | 15.8% | -7.6% | -2.1% | -23.7% | x
C=CCc1ccccc1OCCSc1nc(-c2cccs2)nc2cc(=O)[nH]n12 | -23.6% | u | 25.1µM* | u | 79.4µM* | x
CCOc1ccc(CCNC(=O)CCn2c(=O)c3cccn3c3ccc(F)cc32)cc1 | 0.3% | 15.4% | 0.0% | 4.8% | -10.5% | x
O=C(/C=C/c1ccccc1)Nc1cccc(C(=O)NC2CC2)c1 | 0.4% | 17.3% | x | 2.3% | -1.7% | -0.5%
Cc1cc(C)c(/C=C/c2onc(C)c2S(=O)(=O)N2CCC(C(=O)NCc3ccco3)CC2)c(C)c1 | -21.5% | 8.3% | 7.4% | -8.0%[60.1 µM] | -19.6% | x
COc1ccc(Nc2nc(N3CCCCC3)c3ccccc3n2)cc1 | -10.0% | 10.8% | 12.0% | -17.1% | -13.3% | -4.3%[57.1 µM]
COc1ccc(C(=O)N2CCN(c3ccccc3)CC2)cc1S(=O)(=O)NC1CC1 | 8.0% | 27.5% | x | -17.9% | -21.7% | -3.8%
O=C(CSc1ncnc2ccccc12)c1ccco1 | -0.1% | 111.2% | -5.7% | -3.8% | 13.7% | -2.5%
SMILES | FEN1 inh | Pol iota inh | Pol beta inh | POLK inh | Pol eta inh | WRN helicase inh
Nc1ccn([C@@H]2O[C@H](C(=O)NCC(F)(F)F)[C@@H](O)[C@H]2O)c(=O)n1 | x | x | x | x | x | -7.6%
Cc1ccccc1CNC(=O)Cn1ncn2nc(-c3cccs3)cc2c1=O | 89.1µM* | u | 11.1% | 0.6% | -12.2% | x
CC1CCc2c(sc(NC(=O)c3cccn3C)c2C(N)=O)C1 (configuration not stated) | 12.4% | u | x | -22.0% | 31.6µM* | -6.2%[11.6 µM]
O=C(NC(Cc1c[nH]c2ccccc12)C(=O)O)OCC1c2ccccc2-c2ccccc21 (configuration not stated) | x | x | x | x | x | 8.8%[57.1 µM]
CC(C)n1cc(/C=N/Nc2ccc(Cl)c(C(=O)O)c2)c2ccccc21 | x | x | 31.6µM* | x | x | x
Cc1cccc(C2=N[C@@H](Cc3ccccc3)CO2)c1 | x | x | x | -21.1% | x | x
CC(=O)NC1=NC(=O)/C(=C/c2cc(C)n(-c3ccc(NC(C)=O)cc3)c2C)S1 | 1.9% | -8.3% | 10.3% | -18.5% | -2.7% | -22.1%
Cc1cccn2c(=O)c3cc(S(=O)(=O)c4ccc(F)cc4)c(=N)n(Cc4ccco4)c3nc12 | 2.8% | 11.2µM* | u | u | -8.5% | -3.8%[57.1 µM]
CCc1cc2cc(C(=O)Nc3ccccc3F)sc2s1 | -0.4% | -25.4% | -12.8% | -8.2% | 2.9% | -11.8%
COc1ccc(-c2cc(C(=O)O)c(C)o2)cc1OC | 8.0% | 14.2% | 7.3% | 3.6% | 5.6% | 4.0%
COc1ccc(CN(C(=O)/C=C/c2ccco2)C2CCS(=O)(=O)C2)cc1OC (configuration not stated) | -10.3% | 79.4µM* | 5.7% | u | 4.6% | -13.1%
O=C(Nc1cc(Sc2ccccn2)cc([N+](=O)[O-])c1)c1ccc([N+](=O)[O-])cc1 | -26.5% | 0.0% | 3.1% | -2.4% | u | 31.6µM*
Cc1ccc(NC(=O)c2nc[nH]c2C(=O)N2CCOCC2)c(C(=O)c2ccccc2)c1 | 12.2% | 79.4µM* | u | -13.8% | -5.2% | -7.6%
CCCS(=O)(=O)N1CC(=O)N(c2cc(C)ccc2C)C(C)(C(=O)NC2CCCCCC2)C1 (configuration not stated) | 16.1% | -8.7% | 6.3% | -14.0% | -9.6% | x
CCOc1ccc2nc(N3C(=O)/C(=C/c4ccccc4)NC3=S)sc2c1 | u | -16.5% | 0.0%[57.1 µM] | -2.1% | u | -15.7%
CNCc1ccccc1Sc1cc(O)ccc1O | u | u | 6.1% | -16.0% | -17.6% | 31.6µM*
O=C(/C=C/c1ccc(O)c([N+](=O)[O-])c1)c1ccc2ccccc2c1 | u | u | u | -3.6% | 22.4µM* | u
CCn1c2ccccc2c2cc(NC(=O)c3ccc(=O)oc3)ccc21 | 15.6% | 50.1µM* | u | u | u | -5.7%[11.6 µM]
O=C(N/N=C/c1ccco1)c1cc(-c2ccc(Cl)s2)[nH]n1 | -15.5% | u | u | -29.5% | -8.5% | -16.1%
COc1cccc(-c2n[nH]c(=S)n2Cc2ccco2)c1 | -12.7% | u | u | -94.0% | 35.5µM* | 4.6%[11.6 µM]
CC(C)(C)c1ccc(/C=N/Nc2nncn2N)cc1 | -12.1% | 3.16µM* | -18.7% | -2.8% | -7.5% | 3.0%[11.6 µM]
